Measured values published in PubChem BioAssay (NCATS).
Inconclusive results are not listed. Entries that show only a call come without a potency. The source made the active and inactive calls. Calls follow the shape of the dose curve; as a rule, active = well fitted cell-killing curve with a large enough effect; inconclusive = small, poorly fitted or top-dose-only effect, or effect the other way; inactive = flat fitted curve, though single readings scatter.

assay: qHTS assay for cell viability of the p53RE-bla HCT-116 cell line (AID 743292); details: p53RE-bla HCT-116 viability, ATP luminescence, 16 h; series mostly up to 95 µM; also: nearly all actives have a fitted effect of over 55% in size
From the text: U.S. Tox21 Program National Center for Advancing Translational Sciences [NCATS] NIH Chemical Genomics Center [NCGC] U.S. Environmental Protection Agency [EPA] National Institutes of Environmental Health Sciences [NIEHS] National Toxicology Program [NTP] U.S. Food and Drug Administration [FDA] Tox21 Assay Overview: The CellTiter-Glo Luminescent Cell Viability Assay (Promega, Madison, WI) is a homogeneous method to determine the number of viable cells in culture based on quantitation of the ATP present, which signals the presence of metabolically active cells. This cell viability assay was used to screen environmental chemicals in the CellSensor p53RE-bla HCT-116 cell line (Invitrogen).
Tox21 Assay Protocol Summary: Cell viability after compound treatment was measured using a luciferase-coupled ATP quantitation assay (CellTiter-Glo viability assay, Promega, Madison, WI) in CellSensor p53RE-bla HCT-116 cell line (Invitrogen). Total intracellular ATP content corresponds to the number of metabolically competent cells after compound treatment. The cells were dispensed at 4,000 cells/5 uL/well in 1,536-well white/solid bottom assay plates using a Flying Reagent Dispenser (Aurora Discovery, San Diego, CA). The cells were incubated for 5 h at 37 C, followed by the addition of 23 nL of compounds dissolved in DMSO, positive controls or DMSO only using a pintool work station (Kalypsys, San Diego, CA). The assay plates were incubated for 16 h at 37 C, followed by the addition of 5 uL/well of CellTiter-Glo reagent. After 30 min incubation at room temperature, the luminescence intensity of the plates was measured using a ViewLux plate reader (PerkinElmer, Shelton, CT).

| SMILES | Potency |
| --- | --- |
| NC(=S)NNC(N)=S | inactive |
| CCNS(=O)(=O)c1ccc(C)cc1 | inactive |
| Nc1cccc([N+](=O)[O-])c1 | inactive |
| CCOc1cccc(N)c1 | inactive |
| C=C(C)C(N)=O | inactive |
| CC(C)(C)c1ccc(OCC2CO2)cc1 (stereo not given) | inactive |
| C=C(C)C(=O)OCC(C)C | inactive |
| CC1CCCO1 (stereo not given) | inactive |
| CC(=O)c1cccc([N+](=O)[O-])c1 | inactive |
| Nc1cccc(C(F)(F)F)c1 | inactive |
| Nc1c(Cl)cc(Cl)cc1Cl | inactive |
| O=CNc1ccccc1 | inactive |
| Cc1cccc([N+](=O)[O-])c1C(=O)O | inactive |
| O=Nc1ccc(NO)cc1 | inactive |
| Clc1ccccn1 | inactive |
| O=C1NC(=O)c2cc([N+](=O)[O-])ccc21 | inactive |
| Cc1ccccc1C#N | inactive |
| CCC(C)(C)C | inactive |
| CNc1ccccc1 | inactive |
| O=C(O)c1c(Cl)cccc1Cl | inactive |

| SMILES | Potency |
| --- | --- |
| C=C(C)C(=O)OCCCCCC | inactive |
| Cc1ccc(CO)cc1 | inactive |
| CC(=O)c1ccccc1[N+](=O)[O-] | inactive |
| COc1cccc2sc(N)nc12 | inactive |
| Oc1cccc(Nc2ccccc2)c1 | inactive |
| CCCCCCO | inactive |
| Nc1cccc(O)c1 | inactive |
| Cc1ccc(C)c(N)c1 | inactive |
| CC(=O)c1ccc([N+](=O)[O-])cc1 | inactive |
| CSCCC=O | inactive |
| CCOc1ccc(NC(C)=O)cc1N | inactive |
| CCCCC(CC)CO (stereo not given) | inactive |
| BrC(Br)C(Br)Br | inactive |
| Nc1nc(-c2ccccc2)cs1 | inactive |
| COC(=O)CCCC(=O)OC | inactive |
| C1CCOC1 | inactive |
| NC(=O)c1ccccc1[N+](=O)[O-] | inactive |
| Nc1cccc2c(=O)[nH][nH]c(=O)c12 | inactive |
| CC=O | inactive |
| Cc1c(N)cccc1[N+](=O)[O-] | inactive |
